Measured values published in PubChem BioAssay AID624305 (National Center for Advancing Translational Sciences (NCATS), 2012).
Inconclusive results are not listed. The source made the active and inactive calls. Calls come from the whole dose curve; as a rule, active = well fitted activation curve with a large enough effect; inconclusive = small, poorly fitted or top-dose-only effect; inactive = no such curve, though single readings can be large or run the other way.

Assay: qHTS assay for re-activators of p53 using a Luc reporter: Hit Validation; note: nearly all actives have a fitted effect of over 75% in size; for activation: 0% is about no effect
Conditions: p53-responsive luciferase reporter cells, luminescence, H1299 line expressing heat-sensitive Ala138Val p53; series mostly up to 46.1 µM; activation: at the top concentration
Outline: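 H1299 (p53-null) cells stably carrying p53-A138V and a BP100-luciferase reporter, 1000 cells/well, treated 24 h at 37 deg C. Compounds at several concentrations, 1:5 dilution; nocodazole control; luminescence read after 10 min with detection reagent.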
Potency is the fitted concentration of half-maximal effect.

SMILES	Potency	activation
Cc1cc(C(=O)Nc2ccc(Br)cn2)sc1C	2060 nM (active)	–
COc1cccc(/C=N/NC(=O)c2nc(-c3ccccc3)cc(-c3ccccc3)n2)c1O	–	-23.6% [at 9.22 µM] (inactive)
O=C(NNC(=O)c1cc(-c2ccccc2)nn1-c1ccccc1)c1ccccc1	–	1.05% [at 9.22 µM] (inactive)
Cc1cc(C)cc(NC(=O)CSc2nnc(-c3ccccc3C)o2)c1	–	35.9% (inactive)
O=C(NNC(=O)c1ccc(Cl)cc1Cl)c1ccncc1	–	-28.8% [at 9.22 µM] (inactive)
C=CCSC1=N/C(=C\c2cc(OCC)c(OC(C)=O)c([N+](=O)[O-])c2)C(=O)S1	–	4.17% (inactive)
Cc1cccc2nc(CSC(=N)N)c(Br)n12	–	3.7% [at 9.22 µM] (inactive)
O=C(NOCc1ccccc1)c1ccc(Cl)cc1	1840 nM (active)	–
Cc1ccc(NC(=O)CCN2C(=O)c3cccc([N+](=O)[O-])c3C2=O)c(Br)c1	–	38% (inactive)
CCc1ccc(OCC(=O)NC(NC(=S)Nc2ccccc2C)C(Cl)(Cl)Cl)cc1 (stereo not drawn)	–	39.1% (inactive)
C/C(=N\NC(=S)NC1CCCCC1)c1ccccc1	–	-80.2% (inactive)
CCOc1ccc(OCCSc2nc3ccccc3n2CC(=O)O)cc1	–	-1.04% (inactive)
CC(C)(C)OC(=O)N1CCC(C(=O)Nc2ccc3c(c2)CCC3)CC1	23100 nM (active)	–
Cc1noc(C)c1COc1ccc(C(=O)NCCOc2ccccc2)cc1	–	25% (inactive)
O=C(CCS(=O)(=O)c1ccccc1)Nc1ccc(-c2nc3ccccc3s2)cc1	651 nM (active)	–
c1ccc(COc2ccc(OCCOCCn3cncn3)cc2)cc1	2910 nM (active)	–
Cc1ccc(CCc2nnc(SCC(=O)Nc3cccc(Cl)c3)n2-c2ccccc2)o1	–	-16.1% (inactive)
CCOc1ccc(-c2cnc3ccccc3n2)cc1	–	-85.9% (inactive)
Cc1cc([N+](=O)[O-])ccc1NC(=O)/C=C/c1cccs1	–	40.6% (inactive)

SMILES	Potency	activation
Cc1c(C(=O)OC2CCC(C)CC2)[nH]c2c1C(=O)CCC2 (stereo not drawn)	1160 nM (active)	–
COc1ccc(C(C)(C)C)cc1NC(=O)Nc1ccc2c(c1)OCO2	–	22.4% (inactive)
O=C(Cn1cc(SCc2ccc(F)cc2)c2ccccc21)N1CCOCC1	–	-86.5% (inactive)
O=C(COC(=O)c1cn(-c2ccccc2)nc1-c1ccc(F)cc1)Nc1ncc(Cl)cc1Cl	–	21.9% (inactive)
O=C(O)c1ccc(N/N=C/c2ccc3ncccc3c2)cc1	184 nM (active)	–
Cc1ccc(-c2cc3nc(C)cc(NCc4ccco4)n3n2)cc1	7310 nM (active)	–
c1ccc(-c2csc(Nc3ncccn3)n2)cc1	2310 nM (active)	–
Cc1ccccc1C(=O)Nc1ccc(Br)cn1	3660 nM (active)	–
C=CCOc1c(OC)cc(/C=N/Nc2cccc(C(=O)O)c2)c(Br)c1Br	13000 nM (active)	–
O=C(N/N=C1\CCc2ccccc21)c1ccccc1O	1030 nM (active)	–
N#CC(Cc1ccccc1)(Cc1ccccc1)C(=O)NN	–	-87.5% (inactive)
Cc1ccc(-c2nc(-c3cccnc3)no2)c(C)c1	4610 nM (active)	–
COc1ccccc1-c1cc(C(=O)Nc2cc(C)on2)no1	16400 nM (active)	–
CCOc1ccc(NC(=O)C(c2ccccn2)N(C(=O)CCl)c2ccc(OC)cc2)cc1 (stereo not drawn)	–	40.6% (inactive)
N#Cc1cccc(N=Cc2c(O)ccc3ccccc23)c1	–	-9.9% (inactive)
Cc1cc(C(=O)Nc2nc3c(s2)CCCC3)cs1	231 nM (active)	–
CCCN(C(=O)c1cccc(S(=O)(=O)N2CCCc3ccccc32)c1)C1CCS(=O)(=O)C1 (stereo not drawn)	–	1.04% (inactive)
Cc1cc(C)cc(NC(=O)c2sc3nc(C)cc(C)c3c2N)c1	11600 nM (active)	–
COc1ccccc1-c1nc(-c2ccc(Br)o2)no1	366 nM (active)	–
